# Screening data from PubChem BioAssay.
# An excerpt weighted towards active compounds, which were near 6.6% of everything screened.
# MCF10A rerep – induces DNA re-replication in MCF 10a normal breast cells; MCF 10A DNA re-replication, Hoechst nuclear intensity, 48 h; Potency, µM (titrated, usually from 46.1 µM), inactives show top-dose activity, positive = re-replication, usual class: activators; 2.9% of 350,000 active; note: % of control where 0% means no effect; nearly all actives have a fitted effect of over 50% in size
# KB-3-1 cytotox – KB-3-1 parental cell cytotoxicity; 1.4% of 400,000 active; Potency, µM (highest dose often 46.1 µM), most hits filed as cytotoxic; KB-3-1 viability, CellTiter-Glo ATP luminescence, 72 h; AID 1347075; note: % is set by controls: 0 for no effect and ±100 for the full control effect; nearly all actives have a fitted effect of over 60% in size
#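 Viability of parental KB-3-1 cells, measured by CellTiter-Glo luminescence, followed a 72 h incubation at 37 °C with pinned compounds in phenol-red-free DMEM containing 10% FBS.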
# SW480 rereplic – induces DNA re-replication in SW480 colon adenocarcinoma cells. SW480 DNA re-replication, Hoechst DNA content imaging, 48 h. Potency, µM (highest dose often 46.1 µM), without a hit: at the highest dose re-replication activation, hits mostly activators. 1.8% of 340,000 active. AID 624297; note: % of control where 0% means no effect; nearly all actives have a fitted effect of over 55% in size
#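 Image-based read-out: total Hoechst fluorescence of nuclei (405 nm excitation, 500-530 nm emission), with hits raising the fraction of high-intensity nuclei. SW480 colon cells incubated 48 hr with compounds at 37 C.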
# TSG101-PTAP inh – blocks PTAP/TSG101 interaction to inhibit HIV-1 budding | AID 493005 | Q99816 | Potency, µM (series often up to 115 µM), without a hit: at the top dose activity change, negative = inhibition, actives largely listed as inhibitors | Fluorescence polarization, FITC-PTAP peptide / Tsg101 binding | 340,000 tested, under 10 active; active = well fitted inhibition curve with a large enough effect in the main read-out, with a control signal flat, not every such curve was filed as active; inconclusive = small, poorly fitted or top-dose-only effect, or effect the other way, or a change in a side signal; inactive = no such curve, though single readings can be large or run the other way; note: % of control where 0% means no effect
#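 Tsg101 binding domain (10 uM final) was mixed with compound and a FITC-labeled PTAP peptide (50 nM final) in HEPES pH 7.5 buffer with NaCl, Tween 20, EDTA and TCEP; fluorescence polarization was read after 20 min at r.t.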
# KB-V1 cytotox – kills drug-selected multidrug resistant KB-V1 cells. KB-V1 MDR cells viability, CellTiter-Glo, 72 h. Potency, µM (series often up to 46.1 µM), most hits filed as cytotoxic. 3.4% of 400,000 active; note: % is set by controls: 0 for no effect and ±100 for the full control effect; nearly all actives have a fitted effect of over 60% in size
#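 Luminescent ATP read-out (CellTiter-Glo, 10 min) measures survival of drug-selected KB-V1 MDR cells after 72 h, 37 degrees C compound exposure. Medium: phenol-red-free DMEM, 10% FBS. Values from fitted concentration-response curves.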
# RGS4 inhibitor – blocks human RGS4-accelerated GTP hydrolysis | 0.039% of 390,000 active | Transcreener GDP fluorescence polarization, RGS4-accelerated GTP hydrolysis | P49798 | Potency, µM (top dose mostly 114 µM), for the others: at the highest dose activity change, negative = inhibition, most hits filed as inhibitors; note: % is set by controls: 0 for no effect and ±100 for the full control effect; nearly all actives have a fitted effect of over 75% in size
# Target sequence (P49798 whole entry, looked up): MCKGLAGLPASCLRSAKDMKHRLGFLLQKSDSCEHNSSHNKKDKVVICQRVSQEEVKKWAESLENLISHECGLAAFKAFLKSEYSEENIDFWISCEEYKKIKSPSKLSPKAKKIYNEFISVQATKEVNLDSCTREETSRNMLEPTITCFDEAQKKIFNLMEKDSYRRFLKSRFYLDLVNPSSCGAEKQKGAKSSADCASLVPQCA
#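 MLSMR compounds (23 nl, pin-transferred) preincubated 10 min at room temperature with a 500nM (2x) first reagent, then RGS4 at 900nM (2x) plus Transcreener GDP mix added; fluorescence polarization (620/688 nm) read before and after 90 min at 30 °C.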
# The depositor's hits bear a star; i = inactive; ? = inconclusive; . = not tested or not shown. Unless noted, calls come from the whole dose curve; as a rule, active = well fitted curve in the direction sought with a large enough effect; inconclusive = small, poorly fitted or top-dose-only effect, or another doubt; inactive = no such curve, though single readings can be large; an effect the other way counts as inactive or inconclusive. Potency is the fitted concentration of half-maximal effect.
SMILES,MCF10A rerep,KB-3-1 cytotox,SW480 rereplic,TSG101-PTAP inh,KB-V1 cytotox,RGS4 inhibitor
COC(=O)c1ccccc1NC(=O)c1cc2nc(-c3ccc(OC)cc3)cc(C(F)(F)F)n2n1,.,i,.,.,i,-6%
CC1CCCC(C)N1CCCNC(=O)c1ccc2nc(N3CCCCC3)sc2c1 (stereo unspecified),3%,i,?,-1%,i,6%
O=c1cc(-c2ccccc2)nc(SCc2ccc(F)cc2)[nH]1,-3%,i,-5%,-1%,i,-1%
COc1ccc(N2CCN(CCC(=O)c3ccc4ccccc4c3)CC2)cc1,10µM*,i,?,2%,?,?
COc1ccc2sc(-c3ccccc3OC)c(-c3ccc(OC)nc3)c2c1,23µM*,i,-4%,-1%,i,-3%
